Assay outcomes as filed in PubChem.
T cruzi growth-1: T. cruzi intracellular proliferation inhibitors, primary screen, cell-based, beta-gal Tulahuen parasites, NIH3T3 host, luminescence | actives 5.9% (n = 77,000) | inhibition, % at 8.34 µM | T. cruzi beta-gal in NIH3T3, GalScreen luminescence, 90 h;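 active means mean inhibition above about 93%, with at least 55% of replicates each passing it, limit read from the data, passing the limit was not always enough; inconclusive means only one of those two conditions holds; inactive means neither condition holds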
C diff growth: C. difficile growth inhibitors, primary screen, HTS | actives 0.25% (n = 86,000) | AID 1259249, 2017 | growth activity, negative = inhibition, % at 16 µg/mL (by protocol) | Clostridium difficile clinical isolate growth, OD600, 24 h; active compounds read low;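 active means mean growth activity at or below -80% and every replicate also at or below -80%; inconclusive means mean at or below -80% but some replicate above -80%; inactive means mean growth activity above -80%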;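 further: 0% = DMSO wells and -100% = levofloxacin 16 µg/mL wells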
Pf Dd2 inh: P. falciparum Dd2 growth inhibitors, primary screen, SYBR Green fluorescence, single dose replicates | 72 h; active compounds read low | activity change, % at 10 µM | actives 2.3% (n = 94,000) | AID 1159554, 2015; in the data active means activity change below about -80%; inconclusive means no clear call, values can overlap the other calls
T cruzi growth-2: T. cruzi intracellular proliferation inhibitors, confirmation, cell-based, NIH3T3 host, beta-gal parasite, luminescence, cherry-pick | inhibition, % at 8.35 µM | AID 651739, 2012 | actives 72% (n = 5,600) | T. cruzi beta-gal in NIH3T3, GalScreen luminescence, 90 h | shares compounds with T cruzi growth-1;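 active means mean replicate inhibition above about 95% and at least 55% of replicates individually reaching it, limit read from the data; inconclusive means only one of the two criteria is met; inactive means neither criterion is met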
T cruzi growth-3: inhibitors of intracellular T. cruzi replication, confirmation, NIH3T3 host cells, beta-gal parasites, cherry-pick, set 2 | shares compounds with T cruzi growth-1 | actives 21% (n = 5,600) | T. cruzi beta-gal in NIH3T3, GalScreen luminescence, 90 h | inhibition, % at 2.09 µM | AID 651740, 2012;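 active means mean inhibition above about 95%, with at least 55% of replicates also reaching it, limit read from the data; inconclusive means meets just one of the two conditions; inactive means meets neither condition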;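 further: plate controls were neutral control median for no effect and positive control median for full effect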
NIH3T3 tox: cytotoxicity in mouse NIH/3T3 fibroblasts, confirmation, cytotoxicity control for T. cruzi proliferation inhibitor project, cell-based, cherry-pick, single point; shares compounds with T cruzi growth-1; actives 14% (n = 5,600); cytotoxicity (signal decrease), % at 8.35 µM; NIH/3T3 viability, CellTiter-Glo ATP luminescence, 90 h;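 active means mean signal decrease across replicates above about 35% based on untreated-well scatter, with enough replicates individually passing, limit read from the data; inconclusive means no rule stated though some were filed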;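 further: 0% = median of neutral control wells and 100% = median of positive control wells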
3T3 cytotox 2: NIH/3T3 fibroblast cytotoxicity, confirmation, cytotoxicity control, cell-based, cherry-pick, single point, set 2. shares compounds with T cruzi growth-1. NIH/3T3 viability, CellTiter-Glo ATP luminescence, 90 h. inhibition, % at 24.9 µM. actives 56% (n = 5,600). AID 651744, 2012;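 active means mean loss of cell viability signal at or above a set limit, and enough replicates individually reaching it; inconclusive means meets only the mean limit or only the replicate share; inactive means meets neither condition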;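 further: 0% = median of neutral control wells and 100% = median of positive control wells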
Active calls of the source: *; ? = inconclusive; / = no result shown. Compounds with a hit are over-represented: about 6.7% of the library has one in this group of screens.

SMILES	T cruzi growth-1	C diff growth	Pf Dd2 inh	T cruzi growth-2	T cruzi growth-3	NIH3T3 tox	3T3 cytotox 2
CS(=O)(=O)N1[C@H](C#N)[C@@H](c2ccc(C#CC3CC3)cc2)[C@@H]1CO	107*	-3	-24	100*	46	12	-1
C[C@H](CO)N1C[C@H](C)[C@@H](CN(C)C(=O)C2CCCCC2)Oc2ncc(C#CCc3ccccc3)cc2C1=O	?	16	-77	94	-19	17	106*
C[C@H](CO)N1C[C@H](C)[C@H](CN(C)Cc2ccc(Cl)c(Cl)c2)OCCCC[C@H](C)Oc2ccc(NS(=O)(=O)c3ccc(F)cc3)cc2C1=O	79	11	-50	/	/	/	/
C[C@H](CO)N1C[C@H](C)[C@@H](CN(C)Cc2ccc(Oc3ccccc3)cc2)Oc2c(NC(=O)c3ccc(-c4nccs4)cc3)cccc2C1=O	?	/	-64	100*	112*	-8	-11
COc1ccc(S(=O)(=O)N2CCCCN3[C@@H](CO)[C@H](c4ccc(C#CC5CC5)cc4)[C@@H]3C2)cc1	109*	41	-3	102*	66	45*	105*
C[C@@H]1CN([C@@H](C)CO)C(=O)c2cc(NC(=O)Cc3ccccc3)ccc2O[C@H]1CN(C)Cc1ccc(C(F)(F)F)cc1	?	-5	-21	101*	65	17	60*
C/C=C/c1ccc2c(c1)O[C@H](CN(C)Cc1cccnc1)[C@@H](C)CN([C@@H](C)CO)S2(=O)=O	114*	-6	-14	103*	105*	27	54*
COc1ccc2c3c([nH]c2c1)[C@@H](CO)N(C(=O)c1cccc(F)c1)CC31CCN(S(=O)(=O)c2cccs2)CC1	/	-6	3	/	/	/	/
COc1ccc(NC(=O)Nc2ccc3c(c2)C(=O)N([C@@H](C)CO)C[C@@H](C)[C@H](CN(C)C(=O)C2CCCCC2)OCCCC[C@H](C)O3)cc1	65	-6	-33	/	/	/	/
COc1ccc(CN(C)C[C@H]2Oc3ccc(NC(=O)Nc4c(C)noc4C)cc3CC(=O)N([C@H](C)CO)C[C@@H]2C)cc1	/	1	42	/	/	/	/
C[C@H]1CN([C@@H](C)CO)C(=O)c2cccc(NC(=O)Nc3ccc(F)cc3)c2O[C@H]1CN(C)Cc1ccc(C(F)(F)F)cc1	55	3	-15	/	/	/	/
C[C@@H]1CN([C@H](C)CO)S(=O)(=O)c2ccc(/C=C/c3ccccc3)cc2O[C@@H]1CN(C)Cc1cncnc1	90	-14	-1	/	/	/	/
COc1ccc(NC(=O)Nc2ccc3c(c2)CC(=O)N([C@@H](C)CO)C[C@H](C)[C@H](CN(C)CC2CC2)O3)cc1	11	-4	-78	/	/	/	/
O=C(C[C@@H]1CC[C@@H](NS(=O)(=O)c2ccccc2)[C@@H](CO)O1)NCc1ccncn1	-28	2	17	/	/	/	/
COc1ccc(-c2cn(CC[C@H]3CC[C@@H](NC(=O)Cc4ccccn4)[C@H](CO)O3)nn2)cc1	8	-1	-14	/	/	/	/
CCC(=O)N[C@@H]1CC[C@H](CCn2cc(C3CC3)nn2)O[C@H]1CO	/	4	6	/	/	/	/
O=C(C[C@@H]1CC[C@@H](NC(=O)Nc2cccc(F)c2)[C@H](CO)O1)NCC1CCCCC1	/	-5	8	/	/	/	/
COc1ccc(NC(=O)Nc2ccc3c(c2)C(=O)N([C@H](C)CO)C[C@H](C)[C@H](CN(C)Cc2ccc(Cl)c(Cl)c2)OCCCC[C@@H](C)O3)cc1	121*	-1	-44	104*	107*	6	-1
CCC(=O)N1CCCCN2[C@@H](CO)[C@H](c3ccc(/C=C/c4ccccc4)cc3)[C@@H]2C1	116*	11	10	106*	37	43*	105*
COc1ccc2c3c(n(C)c2c1)[C@H](CO)N(C(=O)Nc1ccc(F)cc1)CC31CCN(Cc2cccc(F)c2)CC1	/	21	-76	/	/	/	/
O=C(C1CCCC1)N1CC(=O)N2[C@H](CO)[C@@H](c3ccc(-c4cccnc4)cc3)[C@@H]2C1	/	-2	6	/	/	/	/
C[C@@H]1CN([C@@H](C)CO)C(=O)c2cc(NC(=O)NC3CCCCC3)ccc2O[C@@H]1CN(C)Cc1ccc(-c2ccccc2)cc1	96*	9	6	100*	101*	54*	65*
CCCNC(=O)N(C)C[C@@H]1Oc2ncc(C#CC3(O)CCCC3)cc2C(=O)N([C@H](C)CO)C[C@@H]1C	/	0	14	/	/	/	/
Cc1noc(C)c1S(=O)(=O)N(C)C[C@@H]1OCCCC[C@H](C)Oc2ccc(NC(=O)NC(C)C)cc2C(=O)N([C@H](C)CO)C[C@H]1C	22	0	-4	/	/	/	/
C[C@H]1CN([C@@H](C)CO)S(=O)(=O)c2ccc(C#Cc3ccccc3)cc2O[C@@H]1CN(C)S(=O)(=O)c1ccccc1F	125*	5	-71	98*	103*	-17	29*
SMILES	T cruzi growth-1	C diff growth	Pf Dd2 inh	T cruzi growth-2	T cruzi growth-3	NIH3T3 tox	3T3 cytotox 2
CN1c2ccc(-c3ccccc3F)cc2[C@@H]2[C@@H](CCN2S(=O)(=O)c2ccccc2F)[C@@H]1CO	116*	-3	3	100*	64	?	41*
Cc1ccc(S(=O)(=O)N(C)C[C@H]2Oc3cc(C#Cc4ccccc4)ccc3S(=O)(=O)N([C@H](C)CO)C[C@H]2C)cc1	/	3	-38	/	/	/	/
COCC#Cc1ccc2c(c1)O[C@@H](CN(C)Cc1ccncc1)[C@@H](C)CN([C@H](C)CO)S2(=O)=O	?	2	-2	105*	72	10	8
C[C@@H]1CN([C@@H](C)CO)C(=O)Cc2cc(NC(=O)c3ccncc3)ccc2O[C@@H]1CN(C)C(=O)Nc1ccccc1	/	-5	-1	/	/	/	/
C[C@H](CO)N1C[C@H](C)[C@H](CN(C)S(=O)(=O)c2ccsc2)OCc2ccccc2-c2c(n(C)c3ccccc23)C1=O	68	1	-71	/	/	/	/
CN(C)CC(=O)N1CC2(C1)[C@H](c1ccccc1)[C@H](CO)N2C(=O)C1CCC1	/	4	26	/	/	/	/
O=C(C[C@H]1C=C[C@@H](NC(=O)C2CCOCC2)[C@H](CO)O1)Nc1ccccc1	/	6	38	/	/	/	/
CC(=O)N(C)C[C@@H]1Oc2cc(C#CC3CCCCC3)ccc2S(=O)(=O)N([C@@H](C)CO)C[C@H]1C	84	-21	-52	/	/	/	/
COc1ccccc1NC(=O)N1CC[C@@H]2[C@H]1c1cc(-c3ccc(F)cc3)ccc1N(C)[C@H]2CO	85	15	-14	/	/	/	/
